Most compounds without a hit are left out; they make up all but 4.5% or so of the library.
Jurkat NFkB inh: inhibitors of the PMA/ionomycin-induced NF-kB reporter in Jurkat cells; PMA/ionomycin-induced NF-kB luciferase reporter, luminescence; inhibition, % at 4 µM; 0.53% of 330,000 active; in the data active = inhibition above about 50%
Beta apoptosis: beta cell apoptosis inhibition; INS-1E cytokine-induced death, ATP luminescence, 48 h; percent of positive-control rescue, neutral wells zero; protection from apoptosis, % (test concentration not listed); 0.8% of 300,000 active; AID 435005;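 active = Every replicate reaches about 75%, or at least half do and their mean reaches it too, limit read from the data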;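 also: higher means more ATP so stronger rescue from cytokine killing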
Gli-Sufu antag: blocks Gli-Sufu signaling in a luciferase reporter; inhibition, % at 5 µM; AID 588413; 0.74% of 340,000 active; Sufu-KO-LIGHT fibroblasts, Gli luciferase reporter luminescence;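 active = inhibition above about 55%, limit read from the data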
Mdm2-MdmX inh: disrupts the human Mdm2-MdmX interaction | O15151+Q00987 | SaOS-2 split-luciferase Mdm2/MdmX complementation, luminescence | inhibition, % at 8 µM | 3% of 330,000 active | AID 485346;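 active = inhibition of at least 50% at 8 µM in the primary screen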
Target sequence (O15151 whole entry, looked up): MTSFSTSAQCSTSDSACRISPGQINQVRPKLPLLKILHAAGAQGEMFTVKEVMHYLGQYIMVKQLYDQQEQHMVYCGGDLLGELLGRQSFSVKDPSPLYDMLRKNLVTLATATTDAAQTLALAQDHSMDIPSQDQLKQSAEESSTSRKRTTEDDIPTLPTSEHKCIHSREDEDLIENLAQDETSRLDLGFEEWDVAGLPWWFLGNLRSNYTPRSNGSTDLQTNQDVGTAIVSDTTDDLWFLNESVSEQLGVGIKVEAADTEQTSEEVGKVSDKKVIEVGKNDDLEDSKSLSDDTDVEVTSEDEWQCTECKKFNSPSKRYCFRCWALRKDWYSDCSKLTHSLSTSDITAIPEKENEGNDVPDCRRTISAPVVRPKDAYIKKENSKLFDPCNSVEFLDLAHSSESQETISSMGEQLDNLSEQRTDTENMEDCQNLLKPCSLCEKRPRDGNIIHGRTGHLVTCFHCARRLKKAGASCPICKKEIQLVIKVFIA
Target sequence (Q00987 whole entry, looked up): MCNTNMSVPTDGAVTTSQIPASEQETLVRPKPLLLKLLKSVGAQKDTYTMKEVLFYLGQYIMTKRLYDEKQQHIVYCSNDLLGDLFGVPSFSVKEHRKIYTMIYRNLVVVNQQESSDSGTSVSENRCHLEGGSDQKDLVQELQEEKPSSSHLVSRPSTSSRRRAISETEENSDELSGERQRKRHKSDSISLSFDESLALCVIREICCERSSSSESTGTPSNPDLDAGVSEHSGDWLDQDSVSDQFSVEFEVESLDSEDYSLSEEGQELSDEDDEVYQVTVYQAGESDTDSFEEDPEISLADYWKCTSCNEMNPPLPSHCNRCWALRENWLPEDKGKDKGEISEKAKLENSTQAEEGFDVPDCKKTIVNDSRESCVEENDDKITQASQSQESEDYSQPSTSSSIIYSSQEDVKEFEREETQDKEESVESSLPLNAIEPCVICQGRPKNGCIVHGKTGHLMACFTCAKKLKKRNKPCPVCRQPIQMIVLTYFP
697 NFkB inh: lowers PMA/ionomycin-induced NF-kB signal in 697 B cells; inhibition, % at 4 µM; 697 B-cell NF-kB luciferase reporter, 16 h; 0.33% of 330,000 active; AID 435022; in the data active = inhibition above about 35%
CSC inhib: blocks cancer stem cells | cancer stem cell-like cells viability, luminescence | inhibition, % at 7.5 µM | 1.1% of 300,000 active | AID 2717; in the data active = inhibition above about 75%; tested in HMLE shEcad cells
Gli antag conf: confirmation of Gli-SUFU pathway antagonists; inhibition, % at 5 µM; shares compounds with Gli-Sufu antag; 40% of 2,500 active; Sufu-KO-LIGHT cells, Gli luciferase reporter, luminescence; AID 602428;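 active = mean inhibition at 5 µM reaching about 45%, limit read from the data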
SufuKO cytotox: cytotoxic in Gli-SUFU antagonist counter-screen | shares compounds with Gli-Sufu antag | Sufu-KO-LIGHT cells cytotoxicity, ATP luminescence | cytotoxicity, % at 5 µM | 32% of 2,500 active;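 active = mean cytotoxicity at 5 µM above about 25%, limit read from the data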;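 also: cells exposed to compound overnight for roughly 16 to 18 hours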
Wnt3a counter: inhibits Wnt3a reporter, counter-screen for Gli-SUFU antagonists | shares compounds with Gli-Sufu antag | Wnt-LIGHT cells, Wnt3a-driven luciferase reporter, luminescence | inhibition, % at 6.25 µM | 20% of 2,500 active;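 active = mean inhibition above about 25%, limit read from the data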
Large screens that a line does not name were inactive (follow-up assays come after a bar, where shown).

Cc1cccc(NP(C)(=O)c2nc3c(s2)CCCC3)c1 (stereo not drawn)	none
NP(=O)(Oc1ccc(Cl)cc1)Oc1ccc(Cl)cc1	none (no result: Beta apoptosis)
CCOC(=O)C1(CCc2ccccc2)CCN(Cc2csc(C(C)=O)c2)CC1	none | Gli antag conf inactive | SufuKO cytotox inactive | Wnt3a counter inactive
COC1/C=C/C=C(\C)Cc2cc(O)c(Cl)c(c2)N(C)C(=O)CC(OC(=O)C(C)C)C2(C)OC2C(C)C2CC1(O)NC(=O)O2 (stereo not drawn)	none (no result: Jurkat NFkB inh, Beta apoptosis, Mdm2-MdmX inh, 697 NFkB inh, CSC inhib) | Gli antag conf 61 | SufuKO cytotox 58 | Wnt3a counter inactive
CCCCCCC(=O)c1c(O)n(-c2ccccc2OC)c(=O)[nH]c1=O	none
COc1ccccc1CCNC(=O)CCC(=O)N1CC2C[C@@H](C1)Cn1c2cccc1=O	none
Nc1c(Cl)cc([N+](=O)[O-])cc1Cl	none
COc1ccc2c(c1)C(NC(C)=O)CCc1cc(OC)c(OC)c(OC)c1-2 (stereo not drawn)	none (no result: Jurkat NFkB inh, Beta apoptosis, Mdm2-MdmX inh, 697 NFkB inh, CSC inhib) | Gli antag conf 50 | SufuKO cytotox 64 | Wnt3a counter inactive
COC1=C[C@@H]2C3=C([C@@H]2C1=O)[C@@H](NC(C)=O)CCc1cc(OC)c(OC)c(OC)c13	none
O=P(NC(c1ccccc1)c1ccccc1)(Oc1ccccc1)Oc1ccccc1	none
COc1cc(C2c3cc4c(c(O)c3CC3COC(=O)C32)OCO4)cc(OC)c1OC (stereo not drawn)	Gli-Sufu antag 62 (no result: Jurkat NFkB inh, Beta apoptosis, Mdm2-MdmX inh, 697 NFkB inh, CSC inhib) | Gli antag conf 57 | SufuKO cytotox 64 | Wnt3a counter inactive

High-throughput results (PubChem BioAssay)
